# Screening data from PubChem BioAssay.
# NIH3T3 tox – kills NIH 3T3 cells. NIH 3T3 viability, CellTiter-Glo ATP luminescence, 48-72 h. Potency, µM (highest dose often 96.7 µM), most hits filed as inhibitors. 94,000 tested, 4.3% active; note: nearly all actives have a fitted effect of over 55% in size
#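 Cytotoxicity was measured by CellTiter-Glo ATP luminescence after 48 or 72 h compound exposure at 37 °C. Mouse NIH 3T3 fibroblasts were seeded at 400 cells/well and dosed by 23 nL pin transfer.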
# NPR1 antag – blocks ANP-stimulated signaling of human Npr1 receptor; HEK293 hNpr1 GloSensor cGMP, ANP-stimulated luminescence; Potency, µM (top dose mostly 46.3 µM), actives largely listed as inhibitors; 76,000 tested, 1.6% active; calls by dose curve; note: nearly all actives have a fitted effect of over 60% in size
# Target sequence (P16066 whole entry, looked up): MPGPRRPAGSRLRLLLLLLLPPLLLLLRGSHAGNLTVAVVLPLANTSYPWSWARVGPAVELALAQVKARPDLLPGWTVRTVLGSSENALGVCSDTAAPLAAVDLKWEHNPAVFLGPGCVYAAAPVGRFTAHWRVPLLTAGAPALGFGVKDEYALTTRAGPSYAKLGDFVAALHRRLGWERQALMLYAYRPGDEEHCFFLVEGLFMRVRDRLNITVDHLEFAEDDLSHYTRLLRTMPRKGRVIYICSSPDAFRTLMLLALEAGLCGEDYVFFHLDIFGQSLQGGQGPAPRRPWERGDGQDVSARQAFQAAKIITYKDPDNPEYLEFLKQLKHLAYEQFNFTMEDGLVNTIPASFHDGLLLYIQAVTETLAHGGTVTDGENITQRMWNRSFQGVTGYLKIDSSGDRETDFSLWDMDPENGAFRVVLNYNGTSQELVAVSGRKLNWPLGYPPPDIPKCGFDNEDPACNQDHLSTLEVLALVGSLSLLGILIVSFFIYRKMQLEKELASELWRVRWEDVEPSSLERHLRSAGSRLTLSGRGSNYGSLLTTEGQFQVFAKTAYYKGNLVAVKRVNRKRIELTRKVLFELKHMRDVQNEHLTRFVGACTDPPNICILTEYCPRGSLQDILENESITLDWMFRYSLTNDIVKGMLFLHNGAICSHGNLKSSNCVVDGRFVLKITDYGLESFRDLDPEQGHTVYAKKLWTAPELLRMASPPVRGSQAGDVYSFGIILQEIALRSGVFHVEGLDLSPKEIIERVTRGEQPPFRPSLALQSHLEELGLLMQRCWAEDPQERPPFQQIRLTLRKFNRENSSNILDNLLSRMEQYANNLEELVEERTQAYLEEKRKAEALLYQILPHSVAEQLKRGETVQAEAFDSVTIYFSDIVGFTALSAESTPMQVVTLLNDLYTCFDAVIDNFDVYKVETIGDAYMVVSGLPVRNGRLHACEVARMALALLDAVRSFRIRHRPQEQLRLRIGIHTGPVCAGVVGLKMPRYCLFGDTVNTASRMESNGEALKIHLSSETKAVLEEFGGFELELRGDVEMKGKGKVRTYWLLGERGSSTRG
#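 Compound pre-incubated 30 min at room temperature on GloSensor-loaded HEK293 cells stably carrying hNpr1 and the pGS-40F cGMP biosensor. Stimulation uses hNppA at 0.1 nM final; luminescence is taken at baseline and 20 min post-agonist.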
# HEK cytotox – kills HEK 293 cells. 94,000 tested, 6.6% active. Potency, µM (doses to about 115 µM), usual class: inhibitors. HEK 293 viability, ATP luminescence (CellTiter-Glo), 48-72 h; note: nearly all actives have a fitted effect of over 60% in size
#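 250 HEK 293 cells/well; compound by pintool; incubated 48 or 72 hr at 37 degree Celsius; CellTiter-Glo added, 10 min RT, luminescence imaged.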
# Luciferase inh – blocks purified firefly luciferase enzyme activity. 76,000 tested, 2.5% active. P08659. purified P. pyralis luciferase, luminescence, biochemical. Potency, µM (doses to about 115 µM), most hits filed as inhibitors. AID 1347043; note: nearly all actives have a fitted effect of over 65% in size
#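 Cell-free enzyme assay, 10nM P. pyralis luciferase, luciferin and ATP each at 10uM. Inhibition profiled over a 6-point titration, read as luminescence.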
# Numbers stand for hits; – = inactive; ? = inconclusive; · = no result shown. An excerpt weighted towards active compounds, which were near 11% of everything screened. Unless noted, calls come from the whole dose curve; as a rule, active = well fitted curve in the direction sought with a large enough effect; inconclusive = small, poorly fitted or top-dose-only effect, or another doubt; inactive = no such curve, though single readings can be large; an effect the other way counts as inactive or inconclusive.
SMILES,NIH3T3 tox,NPR1 antag,HEK cytotox,Luciferase inh
COc1ccccc1CN1CC(O)CN(C(=O)c2ccc(SC)cc2)CC1=O (stereo not given),–,·,?,·
O=C(NCc1cccnc1)c1ccc(N2CCC(NCCCn3ncc4ccccc43)CC2)cc1,17.8µM,–,?,–
COc1cc(-c2cnc3n[nH]c(-c4ccc(F)cc4C)c3n2)ccn1,?,–,79µM,–
COC(=O)CN1CCOC(c2ccc3cc(OC)ccc3c2)C1 (stereo not given),?,–,?,–
Nc1ccc(CN2CCCC3(Cc4ccccc4CNC3=O)C2)cc1 (stereo not given),–,·,–,·
O=C(NCc1cccnc1)c1cn2cc(-c3ccc(C(F)(F)F)cc3)sc2n1,?,·,20µM,·
Cc1ccc(NC(=O)Cn2c(N3CCC(C)CC3)nc(C)cc2=O)c(C)c1,?,–,?,–
CC(C)Oc1cccc2c1c(NC(=O)c1cccnn1)nn2Cc1ccccc1,?,–,50.1µM,?
CCCCn1c(=O)c(C(=O)N2CCN(C(=O)Cc3ccc(F)cc3)CC2)nc2cccnc21,–,·,–,·
COc1ccc(-c2[nH]nc3ncc(-c4ccccc4F)nc23)cc1F,50µM,–,?,–
COc1ccccc1Nc1ccnc(N2CCN(C(=O)Nc3ccc(Cl)cc3)CC2)n1,40µM,·,40µM,·
Cc1ccc(Nc2ccnc(N3CCC(C(=O)N4CCN(c5ncccn5)CC4)CC3)n2)cc1,35.5µM,·,17.8µM,·
COCCNC(=O)c1cn2cc(-c3ccccc3)sc2n1,–,·,–,·
O=C(c1ccc(C(F)(F)F)cc1)N1CCc2nc(C3CC3)nc(-c3ccc(Cl)cc3)c2CC1,?,–,28µM,–
O=C(NCc1cccnc1)c1ccc2nnc(Cc3ccco3)n2c1,–,·,–,·
O=C1CCN(C(=O)c2ccccc2)CCCC(C(=O)N2CCN(Cc3ccccc3F)CC2)CCN1 (stereo not given),–,–,–,–
COc1ccccc1CC(=O)N1CCN(c2cc(-c3cccs3)[nH]n2)CC1,?,?,39.8µM,–
O[C@H]1[C@H](NCc2ccc(-c3ccccc3)cc2)[C@H]2CO[C@H](O2)[C@@H]1Sc1ccccc1,63.1µM,?,39.8µM,–
COc1ccc(-c2nc3cc(C)ccc3cc2CN2CCC(NC(C)=O)C2)cc1 (stereo not given),?,–,–,?
O=C1c2cnc(-c3cncnc3)nc2OCCN1c1cccc(C(F)(F)F)c1,40µM,–,–,–
COCCN(C)C(=O)c1ccc2c(c1)NC(C)(COc1cccnc1)CO2 (stereo not given),?,?,?,–
COc1cc(-c2nc(CN3CCSCC3)c(C)o2)ccc1F,–,–,–,–
Cc1nc(-c2ccc(F)cc2)n(CC(=O)Nc2cccc(C(F)(F)F)c2)c(=O)c1CCO,22µM,?,20µM,–
O=C(Cc1ccc(F)cc1)NCCNC(=O)c1ccc(-c2cncnc2)cc1,–,·,–,·
O=C(NC1CCCN(c2ccc3nnc(-c4ccccc4)n3n2)C1)c1ccc(Cl)nc1 (stereo not given),?,·,28µM,·
SMILES,NIH3T3 tox,NPR1 antag,HEK cytotox,Luciferase inh
CC1(c2cccnc2)N(CC2CC2)C(=O)OC12CCN(C(=O)c1cccc(O)c1)CC2 (stereo not given),35.5µM,–,–,–
Cc1ncc(CN2CCC(C(=O)Nc3cccc(-c4cc5ccccc5[nH]4)c3)CC2)cn1,?,–,20µM,–
Cc1nnc2ccc(N3CCCN(C(=O)NC4CCCC4)CC3)nn12,–,·,–,·
O=C(CCc1cccnc1)N1CC(COc2ccccc2)C2(C1)CN(c1ccccc1)C2 (stereo not given),?,–,89µM,–
CNC(=O)c1cc(C2CC2)cc2onc(C3CCN(C(=O)Cc4ccccn4)CC3)c12,–,·,?,·
CCc1ccc(NC(=O)Cn2c(N3CCc4ccccc4C3)nc(C)cc2=O)cc1,?,–,?,–
COc1ccc(C(=O)NC2CCN(c3cc(-c4ccc(Cl)cc4)[nH]n3)C2)cc1OC (stereo not given),?,–,?,–
O=C(NCCc1ccccc1F)c1ccc2nnc(-c3cccc(C(F)(F)F)c3)n2c1,35µM,·,?,·
O=C(NCC1CCCCC1)c1cc(-c2ccc(F)cc2)c2nncn2n1,6.3µM,·,?,·
COc1ccc(OCC(O)CN2CCC(=O)N(Cc3ccccc3)Cc3cc4c(cc32)OCO4)cc1 (stereo not given),?,·,44.7µM,·
CCOc1cccc(CN(CCO)Cc2nccn2-c2ccc(OC)cc2)c1,?,–,?,–
COc1ccc(CN2CCC3(C2)C(=O)N(C)c2ccccc23)cc1 (stereo not given),?,–,?,–
O=C(Cc1ccccn1)N1CCCN(c2ccc3nnc(-c4ccccc4)n3n2)CC1,–,·,–,·
CC(C)(C)C(=O)Nc1cc(-c2ccccn2)nn1-c1ccccc1,–,·,?,·
O=c1c2nc(Nc3ccc(C(F)(F)F)cc3)ccc2ncn1C1CC1,?,–,?,63µM
O=C(c1nc(-c2ccccc2)c2ccccn12)N1CCOCC1,?,–,89µM,–
CCOCCCNC(=O)N1CC2CN(C(C)C)CC(C1)O2,–,·,–,·
Fc1ccc(-c2cc(CC3(NCc4ccco4)COC3)no2)cc1,?,–,89µM,–
COc1ccccc1-c1ccc(C(=O)N2CCC(NC(=O)Nc3ccccc3)CC2)cc1,?,·,39.8µM,·
N#Cc1cccc(-c2ccnc(N[C@H]3CO[C@H]4[C@@H]3OC[C@H]4OC(=O)Nc3cccc(C(F)(F)F)c3)n2)c1,–,?,28.2µM,–
O=C(NCC(=O)N1CCC(c2ccccc2)CC1)c1cccc(-c2ccsc2)c1,?,·,35.5µM,·
O=C(NCc1ccccc1F)c1ccc2c(c1)CN(Cc1ccccc1F)CCO2,?,·,45µM,·
COc1ccc2[nH]c(=O)c(CCC(=O)N3CCN(CC(C)C)CC3)cc2c1,–,–,–,–
O=C(c1ccc2nnc(Cc3ccc(Cl)cc3)n2c1)N1CCOCC1,–,·,–,·
CCOc1ccc2c(n1)CCN(C(=O)c1ccc(C)s1)C2,–,–,?,?
SMILES,NIH3T3 tox,NPR1 antag,HEK cytotox,Luciferase inh
Cc1cc(CNC(=O)c2cccc(F)c2F)c2[nH]c(C)c(C)c2c1,?,–,35µM,–
COc1cccc(-c2ccc(CN3CCCC(NC(=O)c4ccccc4F)C3)cc2)c1 (stereo not given),?,·,40µM,·
COCC(=O)NC[C@@H]1C=C(C)[C@H](Cc2nc3ccc(Cl)cc3[nH]2)C[C@H]1C(C)C,71µM,–,?,–
O=C1COc2ccc(-c3ccccc3)nc2CN1Cc1ccccc1F,?,–,?,–
O=C(NCc1ccccc1Cl)c1ccc(CN2C(=O)NC3(CCOCC3)C2=O)cc1,–,–,–,–
O=C(Nc1ccccc1)N[C@H]1CO[C@H]2[C@@H]1OC[C@@H]2n1cc(CC2CCCCC2)nn1,?,–,–,–
COc1cccc(C(=O)Nc2ccc3c(c2)CN(Cc2ccccc2F)C(=O)CO3)c1,?,–,?,?
